Assay results taken from PubChem BioAssay AID651814 (National Center for Advancing Translational Sciences (NCATS), 2012).
Several values for one entry are separate records, joined by “and”; a condition that tells them apart may be missing. Equal entries are not always repeated. Out of some 2,100 compounds screened, about 590 (28%) were called active. Roughly 42% stayed inconclusive and do not appear here. Some of the results follow. Values without a mark were called inactive. The call rests on the fitted dose curve; in most records, active means well fitted inhibition curve with a large enough effect; inconclusive means small, poorly fitted or top-dose-only effect; inactive means flat fitted curve, though single readings scatter.

Molecular target: DNA dC->dU-editing enzyme APOBEC-3F (Homo sapiens) (UniProt Q8IUX4)
Sequence (Q8IUX4 whole entry, looked up): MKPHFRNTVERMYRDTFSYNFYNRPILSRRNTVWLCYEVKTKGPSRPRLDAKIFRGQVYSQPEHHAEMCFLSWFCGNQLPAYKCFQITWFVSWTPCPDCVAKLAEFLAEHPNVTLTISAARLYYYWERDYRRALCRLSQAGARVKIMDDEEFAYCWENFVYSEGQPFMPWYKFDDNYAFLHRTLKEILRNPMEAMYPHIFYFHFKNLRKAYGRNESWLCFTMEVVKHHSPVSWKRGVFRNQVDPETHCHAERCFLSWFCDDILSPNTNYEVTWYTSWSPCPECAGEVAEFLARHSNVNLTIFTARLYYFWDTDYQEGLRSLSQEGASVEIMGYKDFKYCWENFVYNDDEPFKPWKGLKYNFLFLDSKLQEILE
Assay: qHTS for inhibitors of Vif-A3F interactions: Cherry picks; further: nearly all actives have a fitted effect of over 70% in size;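 on max response: % of control where 0% means no effect; active compounds raise eYFP fluorescence by blocking Vif-driven A3F loss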
Conditions: HeLa A3F-eYFP + Vif (tagged APOBEC3F with the HIV-1 protein that degrades it), eYFP fluorescence, 24 h
How it was run: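 HeLa cells stably expressing A3F-eYFP plus Vif, cultured overnight, then exposed to compounds at several concentrations for 24 h at 37 deg C. Reduced Vif-driven degradation read as rising eYFP fluorescence (488 nm ex/500-530 nm em) by laser-scanning cytometry; MG132 as positive control.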
Potency means the concentration at half of the fitted maximal effect.

SMILES | Potency | max response [%]
CN(C)c1ccc(/C=N/NC(=O)c2cc(-c3ccc4c(c3)OCO4)n[nH]2)cc1 | 17.7 µM (active) | –
O=C(NC(=S)N1CCN(c2ccccn2)CC1)c1ccccc1 | – | 0.282
Cc1nc2cc(NC(=O)CSc3nc4c(C)cccc4cc3C#N)ccc2s1 | 11.6 µM (active) | –
c1ccc2c(c1)nc(NCC1CCCO1)c1nnnn12 (stereo unspecified) | – | -11.8
COc1cccc(C2CC(c3ccccc3)=NN2S(=O)(=O)c2ccc(C)cc2)c1OC (stereo unspecified) | – | -28.4
Cc1cc(C)cc(NC(=O)/C=C/c2ccc([N+](=O)[O-])s2)c1 | 10.3 µM (active) | –
Cc1c(C(=O)Nc2ccc(C(C)C)cc2)sc2nc3n(c(=O)c12)CCC3 | – | -1.94
O=C(Nc1nnc(-c2ccc3c(c2)CCCC3)o1)c1c(F)cccc1F | – | 0.764
CC(=O)Nc1cccc(-c2ccnc3c2CC(C(=O)Nc2ccc(Cl)cc2)O3)c1 (stereo unspecified) | – | -18.1
CN(C)c1ccc(/C=C(/C#N)C(=O)NCc2ccccc2)o1 | 14.6 µM (active) | –
Nc1c(C(=O)Nc2ccc(F)cc2)sc2nc(-c3cccs3)cc(C(F)(F)F)c12 | 1.64 µM (active) | –
O=C1COc2ccc(C(=O)CSc3nc4ccccc4c(=O)n3-c3ccc(Cl)c(Cl)c3)cc2N1 | 18.4 µM (active) | –
c1ccc(-c2cnn3c(-c4ccccc4)c(-c4ccccc4)nc3n2)cc1 | 1.84 µM (active) | –
O=C1S/C(=C\c2ccc(N3CCOCC3)o2)C(=O)N1c1ccccc1 | 3.53 µM (active) | –
CN(C)c1ccc(/C=C2\Cc3ccccc3C2=O)cc1 | 5.17 µM (active) | –
Cc1cc(C)cc(Oc2nc(C(F)(F)F)nc3ccccc23)c1 | – | -26.3
CCCOc1ccc(NC(=O)CC2C(=O)N(c3ccc(OCC)cc3)C(=S)N2C2CC2)cc1 (stereo unspecified) | – | -28
N#C/C(=C\c1ccc(N2CCCCC2)o1)C(N)=O | 15.8 µM (active) | –
Cn1c(=O)c2c(nc(NC3CCCC3)n2C)n(C)c1=O | – | -0.225
CCSC1=N/C(=C\C=C2/Oc3ccccc3N2CC)C(=O)S1 | 20.6 µM (active) | –
CCCCN1C(=O)/C(=C/C=C2/CC(C)(C)CN2C)SC1=S | 3.96 µM (active) | –
C(=Cc1c[nH]c2ccccc12)c1ccc2ccccc2n1 | 23.1 µM (active) | –
Cc1ccc(Cl)cc1NC(=O)Nc1cn(CC(C)C)c(=O)c2ccccc12 | – | -13.3

SMILES | Potency | max response [%]
Oc1ccc(C2=NNC(=NCc3ccc4c(c3)OCO4)SC2)c(O)c1 | – | -25
Cc1c(N=C2N=C(NC(=O)c3cccs3)c3ccccc32)c(=O)n(-c2ccccc2)n1C | 15.8 µM (active) | –
O=C(O)c1cc(-c2ccc(/C=C3/SC(=S)N(Cc4ccccc4)C3=O)o2)ccc1Cl | 13 µM (active) | –
CCn1c(SCC(=O)N/N=C/c2ccc(C)s2)nc2ccccc21 | – | -29.4
O=C1c2ccccc2C(=O)c2cc(N3CCCCC3)ccc21 | 8.86 µM (active) | –
CCOC(=O)c1ccc(N=Nc2c(C)c(C#N)c(O)[nH]c2=O)cc1 | – | -0.299
CCCN1C(=O)S/C(=C/c2ccc(N3CCOCC3)o2)C1=O | 2.8 µM (active) | –
CC12CC3CC(C)(C1)CC(C(=O)NC(=S)N1CCOCC1)(C3)C2 | – | 4.69
CC(C)(C)c1ccc(Oc2ccc(NC(=O)c3ccccc3C(=O)O)cn2)cc1 | – | 1.93
Cc1ccc(C)c(NC(=O)Cn2cc(S(=O)(=O)Cc3cccc(Cl)c3)c3ccccc32)c1 | 8.2 µM (active) | –
C=C(/C=C/c1ccc(N(C)C)cc1)c1nc2ccccc2s1 | 14.6 µM (active) | –
CN(C)c1ccc(/C=C/c2nccc3ccccc23)cc1 | 18.4 µM (active) | –
CC(C)(C)NCC(=Cc1ccccc1)C(=O)c1ccccc1 | – | 10
CN(C)c1ccc(/C=C/c2ccnc3c(N)cccc23)cc1 | 16.4 µM (active) | –
CCOc1ccc(-c2cc(C(=O)N/N=C(\C)c3cccnc3)c3ccccc3n2)cc1 | – | -8.69
COc1ccc(NC(=O)/C(C#N)=C/C=C/c2ccco2)cc1 | – | -30
COc1cc(/C=N/Nc2cc(C)nc(NS(=O)(=O)c3ccccc3)n2)ccc1O | – | 2.36
CCOc1cc(/C=C2\N=C(SC(C)C(N)=O)N(c3ccc(OC(F)F)cc3)C2=O)ccc1O (stereo unspecified) | 15.8 µM (active) | –
Cc1ccc2nc(-c3ccccn3)c(Nc3ccccc3C)n2c1 | – | -2.29
Cc1cc(N/N=C/c2ccc([N+](=O)[O-])o2)nc2ccccc12 | 16.4 µM (active) | –
Fc1cccc(Cc2c(-c3ccco3)nc3ccc(Br)cn23)c1 | – | -28.7
N#CC(C(=O)NCc1ccccc1)c1nc2ccccc2nc1N1CCCC1 (stereo unspecified) | – | -25.3
CNCC(O)Cn1c2c(c3ccccc31)CCCC2 (stereo unspecified) | – | 1.63

SMILES | Potency | max response [%]
CCOC(=O)c1cnc(-n2nc(C)cc2C)nc1NNc1cc(C)nc(-c2ccccc2)n1 | – | 0.647
CC(=O)c1sc2nc(-c3cccs3)cc(C(F)(F)F)c2c1N | 7.31 µM (active) | –
COc1cc2nc(/C=C/c3ccc(N(C)C)cc3)sc2cc1SC | 20.6 µM (active) | –
CCOC(=O)c1ccc(NC(=O)CSc2nc(-c3ccc(OC)cc3)cc(C(F)(F)F)c2C#N)cc1 | 18.4 µM (active) | –
CCCCn1c(N)c(N(CC(C)C)C(=O)Cc2ccc(S(=O)(=O)N3CCOCC3)s2)c(=O)[nH]c1=O | 23.1 µM (active) | –
COc1ccc(OCCCC(=O)N2CCN(S(=O)(=O)c3cccc(F)c3)CC2)cc1 | – | -3.23
CC(=O)c1cccc(NC(=S)N2c3ccccc3CC2C)c1 (stereo unspecified) | – | 9.61
C/C(=N\Nc1nccnc1Cl)c1ccc(Cl)c(Cl)c1 | – | 0.009
Cc1ccc(NC(=S)NC(=O)c2ccc(F)cc2)cc1S(=O)(=O)Nc1cccc(Cl)c1 | – | -16.8
CCN(CC)c1ccc(/C=C/C2=C3C=CC=CC3NC=C2)cc1 (stereo unspecified) | 18.4 µM (active) | –
N#CC1=C(N)Oc2ccc3ccc(O)cc3c2C1c1ccsc1 (stereo unspecified) | – | -15.9
Cc1ccccc1NC(=O)c1sc2nc3c(c(-c4ccco4)c2c1N)CCC3 | – | -22.7
Cc1ccc(C2C(C(=O)c3cccs3)=C(O)C(=O)N2c2nnc(C)s2)cc1 (stereo unspecified) | 19.8 µM (active) | –
N#C/C(=C/c1ccc(-c2ccc([N+](=O)[O-])cc2)o1)C(=O)Nc1nc(-c2cccs2)cs1 | – | -8.39
O=C(Cn1ncc(Cl)c(Cl)c1=O)NCC1CCCCC1 | 15.8 µM (active) | –
COc1ccc(-c2cc(NC=O)c3ncc(-c4ccc(OC)c(OC)c4)n3c2)cc1OC | 7.04 µM (active) | –
Cc1ccc(NC(=O)CSc2n[nH]c(-c3ccccn3)n2)cc1 | – | -3.6
CN(NC(=O)c1ccccc1)c1nc2ccccc2nc1C(F)(F)F | – | -29.3
COc1ccc(OC)c(/C=C/c2nc3ccccc3[nH]c2=O)c1 | 18.4 µM (active) | –
CC(=O)/C(=C\N(C)C)Sc1ccc(Cl)cc1 | – | 1.31
C#CCSc1nc(-c2cccs2)ccc1C#N | – | -28.5
CCN(CC)C(=O)CSC(Nc1cccc(F)c1)=C(C#N)C#N | – | -4.73
Cc1[nH]c2ccccc2c1/C=C/C(=O)c1ccccc1 | 20.6 µM (active) | –

SMILES | Potency | max response [%]
O=C(CCCCl)Oc1ccc2cc(-c3ccc4ccccc4n3)c(=O)oc2c1 | – | 3.21
C=CCn1cc(/C=C/c2cc[n+](C)cc2)c2ccccc21 | 2.23 µM (active) | –
Cn1cc(C2=C(c3ccc(Cl)cc3Cl)C(=O)NC2=O)c2ccccc21 | 2.91 µM (active) and 14.6 µM (active) | –
Cc1ccc(NC(=O)Cc2ccc(-n3cccc3)cc2)c(C)c1 | – | -1.25
N=C1S/C(=C\c2ccc(-c3cccc(Cl)c3)o2)C(=O)N1c1nccs1 | 18.4 µM (active) | –
O=S(=O)(N=C1C=CC(=NS(=O)(=O)c2ccccc2)c2ccccc21)c1ccccc1 | – | -24.1
C=CCN1C=CC(=CC=C(C#N)C#N)C=C1 | 11.2 µM (active) | –
CCn1c2ccccc2c2cc(NC(=O)c3ccc(=O)oc3)ccc21 | – | -28.9
N=c1n(CC(=O)c2ccc([N+](=O)[O-])cc2)c2ccccc2n1Cc1ccccc1 | 14.6 µM (active) | –
CCCN(C(=O)CSc1n[nH]c(-c2ccc(OC)cc2)n1)c1c(N)n(Cc2ccccc2)c(=O)[nH]c1=O | – | -13.7
Cc1ccc(NC(=S)N=Nc2c(O)n(C)c3ccc(S(=O)(=O)N4CCOCC4)cc23)cc1 | – | 3.82
CCCC1=[N+](CC(=O)c2ccc(Br)cc2)CCn2cccc21 | – | -4.77
CCN(CC)C(=O)c1sc2nc(-c3cccs3)cc(-c3ccc(Cl)cc3)c2c1N | 15.8 µM (active) | –
CC(=O)Nc1ccc2c(c1)Cc1ccc(Cl)cc1-2 | – | -9.88
O=C(CN1c2cccc3cccc(c23)S1(=O)=O)Nc1ccc(S(=O)(=O)N2CCOCC2)cc1 | – | -0.998
O=C(NC(=S)Nc1ccc(N2CCCCC2)c(Cl)c1)c1ccc2c(c1)OCCO2 | – | -28.8
COc1cc(/C=C2\SC(=S)N(NC(=O)c3ccccc3OC)C2=O)ccc1O | – | -7.76
NNC(=O)c1cc2sccc2s1 | – | -9.98
Cc1ccc(Cn2c(SCc3ccc(C(=O)NC4CCCC4)cc3)nc3ccncc32)cc1 | – | -0.957
COc1ccccc1CCC(=O)Nc1ccc2c(c1)c(=O)n(C)n2Cc1ccc(F)cc1 | – | -22.3
O=c1[nH]c2ccccc2nc1/C=C/c1ccc(F)cc1 | 14 µM (active) | –
Cc1nc(NC(=O)/C=C/c2ccco2)sc1C | – | -21.9
